Hits are enriched below; roughly 0.77% of the tested compounds scored in any of these assays.
RE007 growth inh: qHTS Assay for Inhibitors of the HIV-1 protein Vpr; S. pombe RE007 Vpr strain, BacTiter-Glo ATP luminescence, 24 h; Potency, µM (highest dose often 92.2 µM), for the others: at the top dose activity change, negative = less growth, hits mostly inhibitors; hit rate 0.21% among 360,000; AID 651644, 2012; active = well fitted falling curve with a large enough effect; inconclusive = small, poorly fitted or top-dose-only effect; inactive = no such curve, though single readings can be large or run the other way; also: potency is read from the fitted curve at half-maximal effect; % is scaled to controls: 0 for no effect and ±100 for the full control effect; nearly all actives have a fitted effect of over 50% in size
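Fission yeast RE007 carrying one integrated HIV-1 vpr copy, seeded at OD 0.01 in PMG+AL medium with 23 nL pinned compound. Grown 24 h at 30 degrees; viability read by BacTiter-Glo luminescence after 5 min.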
LmPK inhibitor: qHTS Assay for Inhibitors of Leishmania Mexicana Pyruvate Kinase (LmPK). Q27686. purified LmPK, Kinase-Glo ATP luminescence, 1 h. Potency, µM (series often up to 57.5 µM), without a hit: at the top dose activity change, negative = inhibition, most hits filed as inhibitors. hit rate 0.37% among 290,000. AID 1721, 2009; also: potency is read from the fitted curve at half-maximal effect; % is scaled to controls: 0 for no effect and ±100 for the full control effect
Target sequence (Q27686 whole entry, looked up): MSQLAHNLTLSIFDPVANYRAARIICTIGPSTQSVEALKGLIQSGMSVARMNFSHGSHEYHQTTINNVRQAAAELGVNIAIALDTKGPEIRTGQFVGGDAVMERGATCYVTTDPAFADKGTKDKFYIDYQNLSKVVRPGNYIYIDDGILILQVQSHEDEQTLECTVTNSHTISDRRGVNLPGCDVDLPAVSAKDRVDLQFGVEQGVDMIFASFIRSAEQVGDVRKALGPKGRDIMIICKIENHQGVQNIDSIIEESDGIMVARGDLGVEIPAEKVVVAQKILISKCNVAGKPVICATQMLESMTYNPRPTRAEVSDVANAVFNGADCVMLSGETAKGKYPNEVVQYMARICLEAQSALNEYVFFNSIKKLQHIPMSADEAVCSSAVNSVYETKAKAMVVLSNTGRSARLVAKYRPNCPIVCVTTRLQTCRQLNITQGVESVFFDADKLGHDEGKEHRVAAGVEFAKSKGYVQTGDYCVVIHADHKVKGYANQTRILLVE
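Screened at intermediate enzyme activity to detect both inhibitors and activators: LmPK at 0.1 nM, with a 0.5 nM enzyme column as activation reference. PEP 0.5 mM, ADP 0.1 mM; ATP detected by luminescence after 1 h.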
Tb PYK inh: qHTS of Trypanosoma Brucei Inhibitors; pyruvate kinase (Trypanosoma brucei), Q57TT1; TbPYK enzyme, Kinase-Glo Plus ATP luminescence, 45 min; Potency, µM (titrated, usually from 76.8 µM), for inactives: top-dose activity, negative = inhibition, hits mostly inhibitors; hit rate 0.12% among 410,000; AID 624173, 2012; also: potency is read from the fitted curve at half-maximal effect; % is scaled to controls: 0 for no effect and ±100 for the full control effect; nearly all actives have a fitted effect of over 50% in size
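In this concentration-response screen, enzyme-free wells defined baseline while DMSO plates tracked drift. Each reaction combined TbPYK, substrate, compound and 130 uM ADP for 45 min at room temperature. Kinase-Glo Plus luminescence gave the signal.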
NS1 function inh: qHTS Assay for Inhibitors of Influenza NS1 Protein Function; Potency, µM (highest dose often 46.1 µM), inactives show top-dose activity, positive = more growth; hit rate 0.4% among 270,000; AID 2326, 2010; calls by dose curve; also: potency is read from the fitted curve at half-maximal effect; actives are rising curves; nearly all actives have a fitted effect of over 50% in size
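Growth recovery, yeast-based: influenza A NS1 expressed in S. cerevisiae causes slow growth, and suppressors are detected by OD600. The parent strain without NS1 is used as positive control.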
NS1 inh valid: Assay for Inhibitors of Influenza NS1 Protein Function: Hit Validation. influenza NS1 function cell assay, 15-point titration. shares compounds with NS1 function inh. activity change, negative = inhibition, % at 32.9 µM. 1,400 tested, under 10 active. AID 492980, 2010; calls by dose curve; also: 0% is about no effect
PR8 titer: Assay for Inhibitors of Influenza NS1 Protein Function: Influenza virus replication assay in MDCK cells infected with virus A/PR/8/34; shares compounds with NS1 function inh; MDCK infected influenza A/PR/8/34, virus titer TCID50; stronger effect = lower value; virus titer (log TCID50), log10 TCID50 at 5 µM; hit rate 30% among 95; AID 504647, 2011; call rule not given here
* = called active by the depositor; ? = inconclusive; / = no result shown; [ ] = another dose, or the depositor's remark. Unless noted, calls follow the shape of the dose curve; as a rule, active = well fitted curve in the direction sought with a large enough effect; inconclusive = small, poorly fitted or top-dose-only effect, or another doubt; inactive = no such curve, though single readings can be large; an effect the other way counts as inactive or inconclusive.

SMILES	RE007 growth inh	LmPK inhibitor	Tb PYK inh	NS1 function inh	NS1 inh valid	others
COc1ccc(S(=O)(=O)Oc2ccc3ccccc3c2)cc1	-11%	1%	-8%	-21%	/
CCC(C)Sc1nnc(Cc2cc(=O)[nH]c(=O)[nH]2)n1-c1ccc(F)cc1 (stereo not drawn)	-4%	1%	?	8.9µM*	2
COc1cccc(CN(C(=O)CN2C(=O)c3ccccc3S2(=O)=O)C(C(=O)NCC2CCCO2)c2ccco2)c1 (stereo not drawn)	11%	-1%	-5%	?	-27
N#CCC(=O)NN=C1CCCCCCCCCCC1	-14%	1%	1%	1.8µM*	4
CC1(C)CC(=O)c2cc(C(=O)NCc3ccco3)c(=O)n(-c3ccc(Cl)cc3)c2C1	-6%	-2%	1%	2%	/
CCCCS(=O)(=O)N1C2=NC(C(=O)OC)=C(C(=O)OC)[C@@H]3N(C)c4ccccc4[C@]23C[C@H]1C(=O)OC	/	4%[11.5 µM]	/	/	/
CC(C)(C)OC(=O)CNC(=O)c1[nH]cnc1C(=O)NC(c1ccccc1)c1ccccc1	0%	-1%	1%	14µM*	-25
O=C1CCC/C(=N/NC(=O)c2ccc(CN3c4cccc5cccc(c45)S3(=O)=O)cc2)C1	-1%	-1%	0%	14µM*	11
COc1ccc(CNC(=O)CCc2c(C)nc3ncnn3c2C)cc1	-7%	-5%	3%	5µM*	0
CCN1CCCC1CN(Cc1cc2cc(C)ccc2[nH]c1=O)C(=O)Nc1ccccc1OC (stereo not drawn)	-1%	5%	-8%	11µM*	-6
CCC(CC)C(=O)N1CC(=O)Nc2ccc(C)cc2C1c1ccccc1 (stereo not drawn)	11%	1%	-6%	3%	/
COc1ccc(CNC(=O)C2CCN(S(=O)(=O)N3CCCC3)CC2)c(OC)c1	4%	2%	-22%	?	-23
CCc1ccc(Nc2nc3ccccc3c3nnc(C)n23)cc1	/	/	-4%[15.4 µM]	/	/
Cc1cc2cc(CNC(=O)c3ccc(S(=O)(=O)N(C)C)cc3)ccc2n1C	-9%	-1%	4%	11µM*	25
O=C(Nc1ccc(-c2cc3ccccc3oc2=O)c(Cl)c1)c1cccnc1	12%	2%	14%	2.2µM*	7
CNC(=O)COc1ccc(NC(=O)CCn2nc(-c3ccc(C)cc3)c3ccccc3c2=O)cc1	/	/	-9%	/	/
CCOC(=O)c1c(-c2ccco2)csc1N	-21%	3%	1%	1.3µM*	?
Cc1ccc(S(=O)(=O)N(C)c2cc(S(=O)(=O)N3CCC(C)CC3)c(C)cc2C)cc1	-6%	5%	-8%	11µM*	10
COc1ccc(NC(=O)Cn2c(=O)n(Cc3ccco3)c(=O)c3sc4ccccc4c32)cc1OC	/	/	-7%	/	/
COC(=O)[C@@]1(Cc2ccc(F)cc2)[C@H]2c3cc(C(=O)N4CCCC4)n(Cc4ccc(C(F)(F)F)nc4)c3C[C@H]2CN1C(=O)c1ccccc1	0%	2%	1%	11µM*	3
O=C(NCc1cccnc1)C1CCCN(S(=O)(=O)c2ccccc2)C1 (stereo not drawn)	8%	6%	-6%	1.6µM*	2
CC1(OC(=O)c2ccc(Cl)nc2)C(=O)C=c2cc(-c3ccsc3)ncc2=C1OC(=O)C1CCCC1 (stereo not drawn)	/	-1%[11.5 µM]	/	/	/
COC(=O)C1=C(C)NC2=C(C(=O)CCC2)C1c1cccs1 (stereo not drawn)	/	-3%	/	?	/
COc1ccc(N(CC(=O)NCCSC2CCCCC2)S(=O)(=O)c2ccccc2)c(OC)c1	/	-4%	/	4µM*	-8
c1ccc2c3c([nH]c2c1)-c1[nH]ncc1CC3	-20%	4%	-11%	-123%	/
SMILES	RE007 growth inh	LmPK inhibitor	Tb PYK inh	NS1 function inh	NS1 inh valid	others
CN(CC(=O)NC1CCCCC1)S(=O)(=O)c1ccc(Cl)cc1	5%	9%	1%	?	-2
COCCCn1c(-c2ccc(Cl)cc2)n[nH]c1=S	-2%	?	?	9%	/
CC(CC(=O)O)(CC(=O)O)C(=O)O	/	/	/	-2%	/
CCCOc1ccc(/C(O)=C2/C(=O)C(=O)N(c3cc(C)on3)C2c2ccc(C(=O)OC)cc2)cc1 (stereo not drawn)	8%	15%	4%	10µM*	-9
CCOc1ccc(NC(=O)c2cc3sc(Cl)cc3n2CC)cc1	/	/	-2%	/	/
COc1ccc(/C=C2/C(=O)N(c3c(F)c(F)c(F)c(F)c3F)N=C2C)cc1	1%	-4%	-17%	11µM*	12
COc1ccc(CCN(Cc2nc3ccccc3c(=O)[nH]2)C(=O)c2ccco2)cc1OC	4%	-2%	-2%	8.9µM*	11
O=C(N/N=C/c1cccc(O)c1)c1ccc(COc2ccccc2Br)cc1	22%	3%	-7%	?	?
O=c1oc2ccccc2n1CCCOc1ccccc1Cl	/	/	2%	/	/
COc1ccc(OC)c(N(CC(=O)NCCSC2CCCCC2)S(=O)(=O)c2ccccc2)c1	-15%	-9%	1%	13%	/
O=C(N/N=C/c1ccccn1)c1ccco1	-16%	1%	7%	-15%	/
CCOc1ccc2nc(Cl)c(C3CC(c4ccc(OC)cc4)=NN3S(C)(=O)=O)cc2c1 (stereo not drawn)	/	/	-2%	/	/
CCn1c(C)c(C2N3CC4(C)CN2CC(C)(C3)C4=O)c2ccccc21 (stereo not drawn)	/	/	2%	/	/
COc1ccccc1N1CCN(C(=O)C2CCCN(S(=O)(=O)c3ccc4c(c3)CCCN4C(C)=O)C2)CC1 (stereo not drawn)	6%	6%	-7%	?	-20
O=C(NCc1ccc(F)cc1)N[C@@H](Cc1ccccc1)C(=O)O	-5%	4%	-8%	1µM*	22
COc1ccc(CNC(=O)C2CCCN(S(=O)(=O)c3ccc4c(ccn4C)c3)C2)c(OC)c1 (stereo not drawn)	/	/	-1%	/	/
CCCOc1ccc(NC(=O)CC2C(=O)N(Cc3ccccc3)C(=S)N2Cc2cccs2)cc1 (stereo not drawn)	-12%	1%	2%	3.5µM*	-12
CSc1nnc([C@@H](N)Cc2ccccc2)o1	22%	-5%	1%	-8%	/
CN(C)C(=O)NC1c2ccccc2-c2ccccc21	17%	0%	-5%	1%	/
O=C(CN(Cc1ccccc1)S(=O)(=O)c1ccc2c(c1)OCCO2)N/N=C/c1ccc(F)cc1	12%	0%	-3%	24%	/
CC1(C)CCC2=C(O1)c1ccccc1C(=O)C2=O	/	/	/	-1%	/
O=C(NC1CC1)c1ccc(-c2cnc3cccnn23)cc1	9%	/	2%	/	/

High-throughput results: PubChem, National Center for Advancing Translational Sciences (NCATS)
